# PubChem BioAssay AID485284 (NMMLSC, 2010)
# Results with a measured potency or affinity are listed apart.
# Experiment: inhibitors of CD8+ T cell–vesicle binding, dose response, mouse 2C CD8+ T cells, flow cytometry (AID 485284);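 further: drosophila derived vesicles carrying Ld MHC with QL9 peptide plus B7-1 and ICAM-1; vesicle binding seen as anti-B7-1 PE fluorescence on CD8 gated cells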
# Conditions: 2C mouse CD8+ T cell-exosome binding; at 45 µM (top of the series)
row,Compound,"binding remaining, % of control [%]"
1,O=C(COc1ccccc1)Nc1cc(S(=O)(=O)N2CCOCC2)ccc1N1CCCC1,128
2,O=C(N/N=C/c1cccc(OCc2ccccc2)c1)c1ccc(Br)cc1,63.5
3,Cc1cc(S(=O)(=O)N2CCN(Cc3ccccc3)CC2)c(C)s1,94.5
4,Cc1ccc(NC(=O)CN2C(=O)N/C(=C/c3ccc(C)s3)C2=O)cc1,46
5,Cc1ccc(C(C)n2cc(C(=O)NCCN3CCN(C)CC3)nn2)cc1 (stereo not drawn),144
6,CCOC(=O)C1CCN(C(=O)c2ccc(NC(=O)C3CCCO3)cc2)CC1 (stereo not drawn),218
7,Cc1ccc(C(C)C)c(OCC(=O)N2CCN(c3ncccn3)CC2)c1,17.4
8,Cc1ccccc1C(=O)N1CCC(C(=O)Nc2ccc(C)c(S(=O)(=O)N3CCCCC3)c2)CC1,134
9,CCCCOc1ccc(C(=O)NCC(=O)N2CCN(C(=O)c3ccco3)CC2)cc1,23.6
10,CCN(CC)S(=O)(=O)c1ccc2c3c(cccc13)C(=O)N2,56.2
11,O=C(Cc1c(Cl)cccc1Cl)Nc1cccc(S(=O)(=O)N2CCOCC2)c1,112
12,Cc1cccc(OCC(=O)Nc2ccccc2C(=O)N2CCOCC2)c1,161
13,CN1CCN(S(=O)(=O)c2ccc(C(=O)Nc3ccccc3)cc2)CC1,124
14,C=CCNC(=S)Nc1sc2c(c1C(N)=O)CCCC2,163
15,Cc1nc2sc(C(c3ccccc3)N3CCN(c4ccccc4F)CC3)c(O)n2n1 (stereo not drawn),163
16,COc1ccc(NC(=O)Nc2c(O)ccc3ccccc23)cc1,76.2
17,O=C(NNS(=O)(=O)c1ccc2ccccc2c1)c1cccs1,42.6

row,Compound,"binding remaining, % of control [%]"
1,N#Cc1cccc(NC(=O)CN2C(=O)NC3(CCCCCC3)C2=O)c1,176
2,Cc1ccc(Cn2c([N+](=O)[O-])cnc2C)cc1,35
3,COc1ccccc1N1CCN(C(=O)C2CCCN(S(=O)(=O)c3ccc(C)cc3)C2)CC1 (stereo not drawn),132
4,CCCNC(=O)NC(=O)CN1C(=O)NC(C)(c2ccc(C)cc2)C1=O (stereo not drawn),160
5,CCCOc1ccc(C2=CC(=O)C[C@H](c3ccc(OC)cc3)C2)cc1,143
6,O=C(NCc1ccccc1C(F)(F)F)C1CCC(=O)N(CCCc2ccccc2)C1 (stereo not drawn),90.8
7,CSCCC(NC(=O)c1ccc(=O)n(C)n1)c1nc2ccccc2[nH]1 (stereo not drawn),149
8,CCCNC(=O)CN1CCN(S(=O)(=O)c2ccc(Br)s2)CC1,100
9,COc1ccc([C@H]2CC(=O)C=C(c3cc(F)ccc3OC)C2)cc1,109
10,CCOC(=O)N1CCC(=NNc2ncc(C(F)(F)F)cc2Cl)CC1,24.2
11,O=C(N/N=C/c1cccc(OC(=O)c2ccccc2Cl)c1)c1cccnc1,168
12,COc1ccc(NC(=O)[C@@H](NC(=O)c2ccccc2F)C(C)C)cc1S(=O)(=O)N1CCOCC1,84.7
13,CCOc1ccc(CCNC(=O)CCS(=O)(=O)c2ccc(C)cc2)cc1OCC,94
14,O=C(/C=C/c1ccc(Br)cc1)c1ccc(NC(=O)c2ccco2)cc1,98.2
15,O=C(Cc1cccc(NC(=O)C2CCCN(C(=O)C3CC3)C2)c1)Nc1cccc(C(=O)N2CCCC2)c1 (stereo not drawn),47.2
16,Cc1c(C(=O)N(C)Cc2ccccc2)oc2ccc(S(=O)(=O)N3CCCC3)cc12,120
